Only some compounds are listed: those with a hit (about 3.3% of all), similar ones and a draw of the others.
Cl transport mod = KCC2 cotransporter modulators, thallium flux, primary screen, cell-based, HEK293 KCC2, FluoZin-2 fluorescence, MLSMR. Solute carrier family 12 member 5 (Homo sapiens), Q9H2X9. KCC2 cells, thallium flux FluoZin-2 fluorescence. B-score of Tl+ flux slope (higher = more flux/activation; lower = inhibition) at 10 µM. 2.2% of 190,000 active;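 active = thallium flux slope and its plate-corrected score both differing from the plate sample mean at a set confidence after two filtering rounds, in either direction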;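 note: slope of fluorescence scaled to starting intensity during 10 to 20 s after thallium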
Calb FLC = C. albicans growth inhibition with fluconazole, primary screen, CaCi-2 strain, Alamar Blue fluorescence | C. albicans CaCi-2 (fluconazole-resistant clinical isolate) + fluconazole, 48 h | growth inhibition, % (no concentration beside the values) | 0.57% of 300,000 active | AID 1979, 2009;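 active = growth inhibition above about 58% in most replicates, limit read from the data, passing the limit was not always enough; inconclusive = exactly half the replicates above a set limit; inactive = most replicates below a set limit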;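 note: all wells also contain fluconazole at 8 µg/ml as a sub-toxic cotreatment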
Efflux pump inh = inhibitors of Candida efflux pumps in yeast, primary screen, S. cerevisiae, Nile Red, multiplex; S. cerevisiae Candida pump triplex; inhibition, % at 10 µM; 0.44% of 330,000 active;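 active = plate passing quality check with inhibition over a set limit, or well fluorescence over plate mean plus 4 SD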;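 note: Nile Red retained in pooled yeast measured as flow cytometry median fluorescence; higher means more Nile Red kept so more efflux inhibition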
Cardio protect = cardioprotection against H2O2-induced cell death, primary screen, uHTS, H9c2 cells, ATPLite luminescence; H9c2 cardiomyocytes, H2O2 injury protection, 2 h; protection from H2O2 cell death, % at 20 µM; 0.63% of 360,000 active; AID 588492, 2011;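 active = compounds giving at least 50% protection of heart cells from peroxide-induced death in the single-dose screen, raw or plate-pattern-corrected value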
PHOSPHO1 inh = PubChem AID 1565; Phosphoethanolamine/phosphocholine phosphatase (Homo sapiens), Q8TCT1; recombinant PHOSPHO1, absorbance phosphatase assay; inhibition, % at 13.3 µM; 1.1% of 290,000 active; in the data active = inhibition above about 60%
Target sequence (Q8TCT1 whole entry, looked up): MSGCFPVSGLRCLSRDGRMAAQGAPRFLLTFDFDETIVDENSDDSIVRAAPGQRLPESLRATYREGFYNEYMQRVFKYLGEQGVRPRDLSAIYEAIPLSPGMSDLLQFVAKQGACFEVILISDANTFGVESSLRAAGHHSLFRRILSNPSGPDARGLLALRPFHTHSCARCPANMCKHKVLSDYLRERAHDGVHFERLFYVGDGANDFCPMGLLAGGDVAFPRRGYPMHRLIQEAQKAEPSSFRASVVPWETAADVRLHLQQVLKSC
KCC2 secondary = KCC2 modulators in sodium-free buffer, confirmation, cell-based, HEK293 KCC2, thallium flux, secondary assay. shares compounds with Cl transport mod. FluoZin2 fluorescence; stronger effect = higher value. normalised thallium flux (F/F0 slope) at 10 µM. 15% of 3,700 active. AID 1713, 2009;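 active = thallium flux slope above the same plate's solvent-only control mean plus 3 SD; inconclusive = the two replicate wells disagree; inactive = no significant difference from solvent-only control wells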
KCC2 bumet counter = thallium flux persisting under bumetanide in KCC2 cells, confirmation, counter-screen for KCC2 modulator project, cell-based, HEK293 KCC2, FluoZin2, secondary assay 3; shares compounds with Cl transport mod; HEK293-KCC2 + bumetanide/ouabain; stronger effect = higher value; normalized thallium flux at 10 µM; 49% of 3,700 active; AID 1714, 2009;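 active = thallium entry rate above the same plate's blocked-transporter control wells by more than 3 SD; inconclusive = the two repeat wells disagree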;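 note: raw slope of fluorescence over initial fluorescence between 10 and 20 s after thallium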
KCC2 secondary2 = KCC2 modulators without ouabain present, confirmation, cell-based, HEK293 KCC2, thallium flux, FluoZin2, secondary assay 2. thallium flux FluoZin2 fluorescence; actives lie on both sides; F/F0 rise rate, 10–20 s post-thallium. shares compounds with Cl transport mod. 23% of 3,700 active. normalized thallium flux at 10 µM;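 active = thallium flux slope more than 3 SD above or below the plate's solvent-only control mean, mostly below; inconclusive = the two repeat wells disagreed; inactive = no significant shift from solvent-only controls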
HEK counter1 = thallium flux modulation in parental HEK cells, confirmation, counter-screen for KCC2 modulator project, cell-based, counterscreen 1; thallium flux rate (normalised fluorescence) at 10 µM; 46% of 3,700 active; HEK293 parental cells, thallium flux FluoZin2, ouabain; baseline-ratio fluorescence slope, 10–20 s after thallium; shares compounds with Cl transport mod; AID 1716, 2009;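 active = thallium flux rate significantly above the same plate's solvent-only control wells, beyond their mean plus 3 SD; inconclusive = the two replicate wells gave conflicting results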
KCC2 ouabain = KCC2 inhibitors and activators, ouabain retest, confirmation, HEK-KCC2 cells; shares compounds with Cl transport mod; HEK293-KCC2, thallium flux FluoZin2 fluorescence; bidirectional: low = inhibitor, high = activator; raw Tl+ flux slope (below DMSO = inhibition, above = activation) at 10 µM; 48% of 3,700 active; AID 1717, 2009;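 active = thallium flux slope beyond 3 SD from same-plate DMSO control mean in most replicates, usually higher, sometimes lower; inconclusive = repeat tests gave conflicting results; inactive = no significant difference from controls in most replicates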;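 note: slope of initial-normalized fluorescence between seconds 10 and 20 after thallium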
HEK293 Tl flux2 = native HEK Tl+ uptake effects, second counter-screen – HEK cells, counterscreen 2, counter-screen for KCC2 modulator project, confirmation; shares compounds with Cl transport mod; thallium flux slope at 10 µM; HEK293 parental, thallium flux FluoZin-2 fluorescence slope; 33% of 3,700 active;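 active = thallium flux slope above the same plate's solvent-control mean plus 3 SD in both duplicate wells; inconclusive = duplicate wells that disagreed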;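 note: run without ouabain in cells lacking the KCC2 cotransporter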
Each line names hits and unclear results; the compound was inactive in the other large screens (follow-up assays come after a bar, where shown).

COC(=O)c1ccccc1Sc1ncnc2onc(C)c12	none (no result: Cl transport mod)
O=C(CSc1cccc2cccnc12)N1CCCC1	Cl transport mod 22 | KCC2 secondary inactive | KCC2 bumet counter 0.033 | KCC2 secondary2 inactive | HEK counter1 0.026 | KCC2 ouabain 0.037 | HEK293 Tl flux2 0.016
Cc1[nH]c2ccccc2c1Cc1n[nH]c(=S)o1	Cl transport mod -3.4, PHOSPHO1 inh 90 | KCC2 secondary inactive | KCC2 bumet counter inactive | KCC2 secondary2 0.022 | HEK counter1 inactive | KCC2 ouabain 0.041 | HEK293 Tl flux2 inactive
COc1ccccc1-c1nc(COc2ccc(Cl)cc2Cl)no1	none
COC(=O)c1ccccc1NC(=O)CSc1nncn1-c1ccccn1	none (no result: Cl transport mod)
Oc1c(C=Nc2ccccc2)sc2ccccc12	Cl transport mod 2.8 | KCC2 secondary inactive | KCC2 bumet counter inactive | KCC2 secondary2 inactive | HEK counter1 inactive | KCC2 ouabain inconclusive | HEK293 Tl flux2 inactive
Cc1nn(Cc2c(F)c(F)c(F)c(F)c2F)c(C)c1NC(=O)c1ccc(COc2ccccc2Cl)o1	Cl transport mod -6.4 | KCC2 secondary inactive | KCC2 bumet counter inactive | KCC2 secondary2 inactive | HEK counter1 inactive | KCC2 ouabain 0.015 | HEK293 Tl flux2 inactive
Cc1oc(-c2ccccc2)nc1CS(=O)CC(=O)N1CCc2ccccc2C1 (centres undefined)	none (no result: Cl transport mod) | KCC2 secondary inactive | KCC2 bumet counter inconclusive | KCC2 secondary2 0.024 | HEK counter1 inactive | KCC2 ouabain inconclusive | HEK293 Tl flux2 inactive
O=C(OC1CCc2ccccc2C1=O)c1ccccc1O (centres undefined)	Cl transport mod -3.8 (no result: Calb FLC) | KCC2 secondary inactive | KCC2 bumet counter inconclusive | KCC2 secondary2 0.027 | HEK counter1 inactive | KCC2 ouabain 0.013 | HEK293 Tl flux2 inactive
NC(=O)c1cccc(CS(=O)(=O)c2ccc(Cl)cc2)c1	none (no result: Cl transport mod)
Cc1[nH]n(-c2ccccc2)c(=O)c1C=Nc1cccc(F)c1	Cl transport mod 4.64 | KCC2 secondary inactive | KCC2 bumet counter 0.033 | KCC2 secondary2 inactive | HEK counter1 0.0164 | KCC2 ouabain inactive | HEK293 Tl flux2 inconclusive
Cc1nn(-c2ccccc2)c2nc(N)c(C#N)c(-c3ccc(O)c(O)c3)c12	none (no result: Cl transport mod)
COc1ccc(CCN2CC(C(=O)NCc3cn(C)nc3C)CCC2=O)cc1 (centres undefined)	none (no result: Cl transport mod, Calb FLC, Efflux pump inh, PHOSPHO1 inh)
Cc1sc2nc(C3CCCCC3)nc(SCC(=O)N3CC(=O)Nc4ccccc43)c2c1C	none (no result: Cl transport mod)
O=C1c2c([N+](=O)[O-])cc([N+](=O)[O-])cc2S(=O)N1Cc1ccccc1 (centres undefined)	none
Cc1sc2ncn(/N=C/c3ccco3)c(=O)c2c1C	none
O=C(O)/C=C/c1cn(Cc2ccccc2Cl)nc1-c1ccccc1	Cl transport mod -5.08 | KCC2 secondary inactive | KCC2 bumet counter inactive | KCC2 secondary2 0.0237 | HEK counter1 inactive | KCC2 ouabain 0.0115 | HEK293 Tl flux2 inactive
Cc1ccc(NC(=O)C(=O)NNC(=O)c2ccccc2C)cc1Cl	Cl transport mod 45.9 | KCC2 secondary 0.0476 | KCC2 bumet counter 0.115 | KCC2 secondary2 0.052 | HEK counter1 inconclusive | KCC2 ouabain 0.0867 | HEK293 Tl flux2 0.0433
CN(C)C(=O)c1ccc(NC(=O)c2sccc2-c2ccccc2)cc1	none (no result: Cl transport mod)
C=CCn1c(SCC(=O)Nc2sccc2C(N)=O)nc2ccccc2c1=O	none
Cc1ccccc1C(=O)N1CCC(C(=O)NC(C)c2ccc(-n3ccnc3)cc2)CC1 (centres undefined)	none (no result: Cl transport mod)
CC(C)c1ccc(N(C(=O)c2csnn2)C(C(=O)NC2CCCC2)c2cccnc2)cc1 (centres undefined)	none (no result: Cl transport mod)
Cc1ccc(/C=C2\SC(=S)N(/N=C/c3cc([N+](=O)[O-])ccc3O)C2=O)o1	Cl transport mod 3.78, Calb FLC inconclusive | KCC2 secondary inactive | KCC2 bumet counter 0.0128 | KCC2 secondary2 inactive | HEK counter1 0.00958 | KCC2 ouabain 0.028 | HEK293 Tl flux2 inactive
N=c1c(S(=O)(=O)c2ccc(Cl)cc2)cc2c(=O)n3ccccc3nc2n1C1CCCCC1	none (no result: Cl transport mod)
COc1ccc(-c2nc3ccc(Cl)cn3c2Cc2ccsc2)cc1OC	none (no result: Cl transport mod, Calb FLC, Efflux pump inh, PHOSPHO1 inh)
Cc1nc(NCc2ccco2)c2cn[nH]c2n1	none (no result: Cl transport mod, Calb FLC, Efflux pump inh, PHOSPHO1 inh)
Cc1nonc1NC(=O)CSc1nc(C2CCCCC2)nc2ccccc12	Cl transport mod -6.1 | KCC2 secondary inconclusive | KCC2 bumet counter inactive | KCC2 secondary2 inactive | HEK counter1 inactive | KCC2 ouabain 0.015 | HEK293 Tl flux2 inactive
CC1CCN(C(=O)CSc2ccc(-c3ccccc3)nn2)CC1	Cl transport mod -3.2 | KCC2 secondary inconclusive | KCC2 bumet counter inactive | KCC2 secondary2 inactive | HEK counter1 inactive | KCC2 ouabain 0.016 | HEK293 Tl flux2 inactive
COc1cc(/C=C/C(=O)O)cc(S(=O)(=O)Nc2ccc3nc(SC)sc3c2)c1OC	none
Cc1cccc(Nc2nc(-c3ccncc3)cs2)c1	none
CCCCCCCn1c(NC(=O)CC)nc2ccccc21	Cl transport mod 6.5 | KCC2 secondary inconclusive | KCC2 bumet counter 0.027 | KCC2 secondary2 inactive | HEK counter1 0.011 | KCC2 ouabain inactive | HEK293 Tl flux2 0.011

From PubChem BioAssay
